From PubChem
Most compounds without a hit are left out; they make up all but 3% or so of the library.
p53null 39C tox: qHTS Screen for Compounds that Selectively Target Cancer Cells with p53 Mutations: Cytotoxicity of p53 Null Cells at the Nonpermissive Temperature. H1299 p53-null (neo) cells, 39C, ATPlite viability, 24 h. Potency, µM (series often up to 46.1 µM), inactives show at the top dose activity, negative = cell killing, usual class: cytotoxic. hit rate 0.97% among 55,000;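 further: potency means the concentration at half of the fitted maximal effect; 0% = DMSO only and -100% = full killing by 100 µM tamoxifen; nearly all actives have a fitted effect of over 50% in size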
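Following overnight plating at 37C (600 cells/well), H1299-neo or H1299-p53A138V cells are dosed up to 46 uM. Incubation lasts 24 hr at 39C before ATP detection.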
mTORC1 inh: Acumen qHTS Assay for Inhibitors of the mTORC1 Signaling Pathway in MEF (Tsc2-/-, p53-/-) Cells: Sytravon. Tsc2-/- p53-/- MEF, phospho-rpS6 immunofluorescence/PI, 24 h. Potency, µM (doses to about 38.3 µM), for inactives: at the top dose activity change, negative = inhibition, usual class: inhibitors. hit rate 0.78% among 44,000;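 further: potency means the concentration at half of the fitted maximal effect; plate controls were DMSO for no effect and rapamycin for full effect; nearly all actives have a fitted effect of over 50% in size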
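Plate MEFs (Tsc2-/-, p53-/-, empty vector) in DMEM/10% FBS; after 24 h add compound, incubate 24 h at 37 degree Celsius; fix in PFA/TX-100, block, stain phospho-rpS6 and 10 uM PI; scan at 488 nm; report % positive cells.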
p53null 32C tox: qHTS Screen for Compounds that Selectively Target Cancer Cells with p53 Mutations: Cytotoxicity of p53 Null Cells at the Permissive Temperature. H1299-neo p53 null cells, ATP luminescence, 24 h, 32C. hit rate 0.62% among 55,000. Potency, µM (highest dose often 46.1 µM), inactives show top-dose activity change, negative = cytotoxicity, usual class: cytotoxic;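 further: potency means the concentration at half of the fitted maximal effect; 0% = DMSO only and -100% = full killing by 100 µM tamoxifen; nearly all actives have a fitted effect of over 55% in size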
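Luminescent ATP readout gave cell viability of p53-null H1299-neo cells after a 24 h compound exposure at the permissive 32C. Titrations ran up to 46 uM, and AC50s were fitted with the standard Hill equation.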
PMP22 txn: Cell-based coincidence reporter assay to measure PMP22 gene transcription in S16 Pmp22-F2sN cells - Primary screen. S16 Pmp22-F2sN Schwann cells, FLuc/NLuc coincidence luminescence, 24 h. Potency, µM (top dose mostly 57.5 µM), without a hit: top-dose activity change, negative = inhibition, usual class: inhibitors. hit rate 2% among 43,000. AID 1508649, 2021; active means clear falling dose curves in both reporters; inconclusive means both reporters move, but less clearly or upward; inactive means either reporter flat; the % is the NLuc reporter signal; further: potency means the concentration at half of the fitted maximal effect; on the % scale 0 is the no-effect control and ±100 the full control effect
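Reporter cells (S16 Pmp22-F2sN, 500–1,000 per well) exposed to compounds for 24 h, 37C, 5% CO2; lysis with FLuc read after 10 min, then Stop&Glo and NLuc read after 10 min.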
S16 viability: Cell viability qHTS assay in S16 Pmp22-F2sN cells | Potency, µM (titrated, usually from 57.5 µM), for inactives: top-dose activity change, negative = cytotoxicity, most hits filed as cytotoxic | S16 Pmp22-F2sN Schwann cells (luciferase reporters placed in the Pmp22 gene) viability, CellTiter-Glo, 24 h | AID 1508642, 2021 | hit rate 0.48% among 43,000; further: potency means the concentration at half of the fitted maximal effect; on the % scale 0 is the no-effect control and ±100 the full control effect; nearly all actives have a fitted effect of over 65% in size
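Rat S16 Schwann reporter line, 24 h treatment with library compounds delivered at 23 nL per well. Cell viability by CellTiter-Glo luminescence.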
OvCa metastasis: Primary qHTS assay for Inhibitors of ovarian cancer metastasis using an organotypic tumor microenvironment (TME) model; SKOV3ip1-GFP adhesion/invasion on 3D omental model, fluorescence; Potency, µM (series often up to 45.8 µM), inactives show top-dose activity change, negative = inhibition, actives largely listed as inhibitors; hit rate 0.1% among 46,000; AID 1963576, 2024;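 further: potency means the concentration at half of the fitted maximal effect; plate controls were DMSO wells for no effect and tomatine positive control wells for full effect; nearly all actives have a fitted effect of over 65% in size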
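qHTS, 4-pt dose (0.36-46 umol/L); SKOV3ip1-GFP, 1,200 cells/well, no FBS; primary omental fibroblast/mesothelial co-culture 48 h pre-grown; 2 h RT + 16 h 37 C; PBS wash, 4% PFA; GFP count 488/509 nm.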
NLuc sat counter: Biochemical NLuc saturation counterscreen for small molecule modulators of PMP22 gene expression - Nano-Glo assay. shares compounds with PMP22 txn. Secreted NLuc enzyme (filtered S16 cell medium), Nano-Glo luminescence. Potency, µM (highest dose often 57.5 µM), for inactives: at the top dose activity change, negative = inhibition, actives largely listed as inhibitors. hit rate 4% among 690; further: potency means the concentration at half of the fitted maximal effect; on the % scale 0 is the no-effect control and ±100 the full control effect
NLuc Km ctr: Biochemical coelenterazine-based NLuc counterscreen for small molecule modulators of PMP22 gene expression - Km assay | shares compounds with PMP22 txn | secreted NLuc enzyme, coelenterazine luminescence, Km conditions | Potency, µM (series often up to 57.5 µM), for inactives: at the top dose activity change, negative = inhibition, actives largely listed as inhibitors | hit rate 5% among 690 | AID 1508639, 2021; further: potency means the concentration at half of the fitted maximal effect; on the % scale 0 is the no-effect control and ±100 the full control effect
FLuc counter: Biochemical FLuc counterscreen for small molecule modulators of PMP22 gene expression; shares compounds with PMP22 txn; purified P. pyralis FLuc, luminescence, 10 min; Potency, µM (series often up to 57.5 µM), inactives show top-dose activity, negative = inhibition, most hits filed as inhibitors; 690 tested, under 10 active; further: % of control where 0% means no effect
Target sequence (P08659 whole entry, looked up): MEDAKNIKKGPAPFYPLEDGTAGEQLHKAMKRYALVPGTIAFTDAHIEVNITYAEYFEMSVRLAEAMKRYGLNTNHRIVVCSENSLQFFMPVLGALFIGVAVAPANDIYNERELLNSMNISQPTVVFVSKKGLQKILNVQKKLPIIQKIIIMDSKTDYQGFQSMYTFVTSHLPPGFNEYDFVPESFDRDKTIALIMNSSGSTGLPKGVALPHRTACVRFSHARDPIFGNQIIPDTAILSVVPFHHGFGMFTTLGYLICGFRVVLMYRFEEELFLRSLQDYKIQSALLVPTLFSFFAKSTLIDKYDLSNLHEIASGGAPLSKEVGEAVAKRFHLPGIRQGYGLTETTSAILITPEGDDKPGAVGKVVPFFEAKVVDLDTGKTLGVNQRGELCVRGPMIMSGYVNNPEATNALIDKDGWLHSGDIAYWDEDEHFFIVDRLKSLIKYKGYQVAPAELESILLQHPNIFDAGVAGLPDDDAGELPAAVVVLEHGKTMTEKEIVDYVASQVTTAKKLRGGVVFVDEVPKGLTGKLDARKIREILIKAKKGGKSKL
S16 viab conf: Cell viability qHTS assay in S16 Pmp22-F2sN cells - Confirmatory screen | shares compounds with PMP22 txn | S16 Schwann cells viability, CellTiter-Glo ATP luminescence, 24 h | Potency, µM (highest dose often 57.5 µM), without a hit: top-dose activity change, negative = viability loss, usual class: cytotoxic | hit rate 7% among 690 | AID 1508641, 2021; further: potency means the concentration at half of the fitted maximal effect; on the % scale 0 is the no-effect control and ±100 the full control effect
PMP22 txn conf: Cell-based coincidence reporter assay to measure PMP22 gene transcription in S16 Pmp22-F2sN cells - Confirmatory screen. shares compounds with PMP22 txn. S16 Schwann cells Pmp22-F2sN, dual luciferase, 24 h. Potency, µM (series often up to 57.5 µM), without a hit: at the top dose activity change, negative = inhibition, usual class: inhibitors. hit rate 22% among 690. AID 1508646, 2021; active means clear falling dose curves in both reporters; inconclusive means both reporters move, but less clearly or upward; inactive means either reporter flat; the % is the FLuc reporter signal; further: potency means the concentration at half of the fitted maximal effect
PMP22 HiBiT cnf: Cell-based HiBiT reporter assay to measure PMP22 protein expression in S16 Pmp22-HiBiT cells - Confirmatory screen. 95 tested, under 10 active. Potency, µM (top dose mostly 27.9 µM), without a hit: top-dose activity change, negative = inhibition, hits mostly inhibitors. S16 Schwann cells Pmp22-HiBiT, luminescence, 48 h. shares compounds with PMP22 txn
* marks the source's active call; other numbers are inactive results. Unless noted, the call rests on the fitted dose curve; in most records, active means well fitted curve in the direction sought with a large enough effect; inconclusive means small, poorly fitted or top-dose-only effect, or another doubt; inactive means no such curve, though single readings can be large; an effect the other way counts as inactive or inconclusive.

Screening COc1cccc2c1[C@]13CCN(CC4CC4)[C@H](C2)[C@]1(OC)CCC(=O)C3 returned OvCa metastasis 0%.
Cc1oc(-c2cccc(Cl)c2)nc1CN1CCC(C(=O)NCCCN2CCN(c3cccc(Cl)c3)CC2)CC1 was read as p53null 39C tox inconclusive, mTORC1 inh 0%, p53null 32C tox -5%, PMP22 txn 12µM*, S16 viability inconclusive, OvCa metastasis 1%, NLuc sat counter inconclusive, NLuc Km ctr inconclusive, FLuc counter 4%, S16 viab conf 27µM* and PMP22 txn conf inconclusive.
For Cc1ccc(NC(=O)N(Cc2ccc3c(c2)OCO3)C2CCN(Cc3ccccc3)CC2)cc1C the results were p53null 39C tox -24%, mTORC1 inh inconclusive, p53null 32C tox -5%, PMP22 txn 14µM*, S16 viability inconclusive, OvCa metastasis inconclusive, NLuc sat counter -12%, NLuc Km ctr inconclusive, FLuc counter -2%, S16 viab conf inconclusive and PMP22 txn conf inconclusive.
For CCOC(=O)Nc1ccc(NCc2ccc(F)cc2)cc1N the results were OvCa metastasis -7%.
COC(=O)C1CN(C#N)N(c2ccc(Cl)cc2)C12c1ccccc1-c1ccccc12 (stereo not drawn) was read as p53null 39C tox inconclusive and p53null 32C tox 8.9µM*.
